Compounds with a hit are over-represented: about 27% of the library has one in this group of screens.
CYP2C19 activ – increases human CYP2C19 enzyme activity. P33261. recombinant CYP2C19, luciferin-H EGE luminescence; hits give high values; 0 = fully inhibited enzyme, 1 = untreated enzyme. activation factor at 5 µM. 96,000 tested, under 10 active. AID 1025;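 active = activation factor of at least 2 at 5 µM in the primary screen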;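 also: 0 = wells with 2.5 mM tranylcypromine and 1 = vehicle-only wells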
CYP2C9 inh – blocks human cytochrome P450 2C9; actives 20% (n = 96,000); AID 777; CYP2C9 Supersomes, luciferin-H conversion, luminescence; P11712; inhibition, % at 5 µM;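 active = blocking of liver enzyme CYP2C9 beyond about 50% at 5 µM, limit read from the data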
Target sequence (P11712 whole entry, looked up): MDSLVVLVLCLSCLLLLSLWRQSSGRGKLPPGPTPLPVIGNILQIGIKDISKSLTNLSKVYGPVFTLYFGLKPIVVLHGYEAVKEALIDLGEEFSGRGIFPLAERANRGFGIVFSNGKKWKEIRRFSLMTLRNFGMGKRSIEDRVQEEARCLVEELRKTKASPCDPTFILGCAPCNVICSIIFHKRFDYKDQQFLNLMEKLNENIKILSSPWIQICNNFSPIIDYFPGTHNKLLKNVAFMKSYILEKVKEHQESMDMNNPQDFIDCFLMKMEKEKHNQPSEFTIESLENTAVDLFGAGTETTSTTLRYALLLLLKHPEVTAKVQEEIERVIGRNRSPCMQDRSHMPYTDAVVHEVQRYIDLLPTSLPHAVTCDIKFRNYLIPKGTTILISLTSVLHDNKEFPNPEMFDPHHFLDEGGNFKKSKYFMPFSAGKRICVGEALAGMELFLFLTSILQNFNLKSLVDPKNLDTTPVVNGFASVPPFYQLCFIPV
CYP2C19 inhib – human CYP2C19 inhibition. CYP2C19 Supersomes, luciferin-H EGE luminescence, 30 min. inhibition, % at 5 µM. actives 21% (n = 96,000). AID 778;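 active = CYP2C19 inhibition above a set limit at 5 µM in the primary screen, cut at about 50% in these data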;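 also: plate controls were negative control wells for no effect and 2.5 mM tranylcypromine positive control for full effect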
CYP2C9 activ – increases human cytochrome P450 2C9 activity; P11712; recombinant CYP2C9, luciferin-H conversion, luminescence; hits give high values; factor 1 = untreated enzyme, 0 = blocked; activation factor at 5 µM; actives 1.4% (n = 96,000);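 active = activation factor of 2 or more for CYP2C9 at a 5 µM dose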;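 also: 0 = sulfaphenazole-blocked wells and 1 = vehicle-only wells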
Cav32 inh – inhibitors of human Cav3.2 T-type calcium channel; actives 4% (n = 100,000); B-score at 10 µM; AID 449739; Cav3.2-expressing cells, Fluo-4 calcium fluorescence FDSS; hits give low values;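 active = single-dose well whose peak fluorescence ratio is a statistical outlier from its plate by either plate-standardised score or position-corrected B-score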
* marks the source's active call; other numbers are inactive results; · = no result shown.

SMILES	CYP2C19 activ	CYP2C9 inh	CYP2C19 inhib	CYP2C9 activ	Cav32 inh
Cc1ccc(Cn2nnnc2CN2CCC(n3nnc4cc(C(F)(F)F)ccc43)CC2)cc1	0.7	73.2*	34.6	0.3	-2.86
CCOC(=O)C1=C(N)Oc2cc(C)oc(=O)c2C12C(=O)N1c3c(cccc32)C(C)=CC1(C)C (stereo unspecified)	0.5	16.2	53.3*	0.8	-3.05
Cc1ccc(C)c(CN2CCC(n3nnc4cc(F)ccc43)CC2)c1	0.6	5.8	39.2	0.9	-1.02
Cn1c2ccccc2c2cnn(CC(=O)N3CCC4(CC3)OCCO4)c(=O)c21	0.4	14.0	57.0*	0.9	·
Cc1ccc(S(=O)(=O)Nc2cc(C(=O)N3CCC4(CC3)OCCO4)ccc2N2CCCCC2)cc1	0.5	62.6*	54.3*	0.4	-2.97
Cc1ccc2c(c1)CC1(CN2C)C(=O)NC(=O)N(c2ccccc2C)C1=O (stereo unspecified)	0.9	31.6	13.4	0.7	-1.43
CCOP(=O)(C(NC(=O)c1ccccc1Cl)=C(Cl)Cl)c1ccccc1 (stereo unspecified)	0.2	57.0*	77.4*	0.4	0.0768
O=P(Nc1ccccc1Cl)(c1ccccc1)c1nc2c(s1)CCCC2 (stereo unspecified)	0.8	24.7	15.9	0.8	-5.88*
CCN(CC)c1ccc(N=Cc2c(O)n(CCC3=CCCCC3)c(=O)[nH]c2=O)cc1	0.8	39.5	21.8	0.6	-5.58*
CC(C)OC(=O)C1C(=O)NC2(C)CC1c1ccccc1O2 (stereo unspecified)	0.4	12.6	60.5*	0.9	0.399
O=C(c1ccc(CS(=O)(=O)c2ccccc2)o1)N1CCC2(CC1)OCCO2	0.2	46.7	81.3*	0.5	-0.0873
COc1ccc(CCN(C)Cc2c(F)cccc2F)cc1OC	0.2	14.3	80.4*	0.9	-0.041
CCCC(C)C1(CC)C(=O)NC(=Nc2ccc(F)cc2)NC1=O (stereo unspecified)	0.8	58.2*	17.3	0.4	0.851
CCOC(=O)C1=C(N)Oc2cc(C)oc(=O)c2C12C(=O)N1c3c(cc(OC)cc32)C(C)=CC1(C)C (stereo unspecified)	0.5	21.5	46.0	0.8	1.37
COC(=O)C(C)Oc1cc(C)cc2oc(=O)c3c(c12)CCC3 (stereo unspecified)	0.3	92.1*	71.9*	0.1	0.393
O=C(CCS(=O)(=O)c1ccc(Br)cc1)N1CCC2(CC1)OCCO2	0.9	13.7	11.1	0.9	·
CCOC(=O)C1=C(N)OC2=C(C(=O)CCC2)C12C(=O)N1c3c(ccc(C)c32)C(C)=CC1(C)C (stereo unspecified)	·	·	·	·	-8.29*
CC(=O)c1cccc(NC2=NCC(C)S2)c1 (stereo unspecified)	0.6	8.9	35.7	0.9	0.801
CN=C1CN(O)C(c2ccccc2)=c2cc(Cl)ccc2=N1	·	·	·	·	-1.46
CC(=O)Nc1cc(C(=O)N2CCC3(CC2)OCCO3)ccc1S(=O)(=O)c1ccc(C)cc1	0.9	-3.8	6.9	1	-0.396
CC1CN(O)C2CCc3c(no[n+]3[O-])C12O (stereo unspecified)	1.1	-12.3	-9.9	1.1	-0.369
O=C(Cc1ccccc1)Oc1ccc(N2C(=O)CCC2=O)cc1	1	9.5	3.1	0.9	0.443
S=C1CN=C(c2ccccc2)c2cc(Cl)ccc2N1	·	·	·	·	-2.4
CCN(CC)C(=O)c1ccc(NC(=O)c2cccc(F)c2)cc1	1	-20.4	3.7	1.2	-0.164
Cn1c2ccccc2c2c(C(=O)N3CCC4(CC3)OCCO4)cn(C3CCCC3)c(=O)c21	0.7	72.1*	28.1	0.3	0.274
SMILES	CYP2C19 activ	CYP2C9 inh	CYP2C19 inhib	CYP2C9 activ	Cav32 inh
CCCCn1c(N)c(C(=O)NCCN2CCOCC2)c2nc3ccccc3nc21	1	13.5	-4.8	0.9	-0.324
O=C(Oc1ccc([N+](=O)[O-])cc1)N1CCC(N2CCCCC2)CC1	·	·	·	·	0.391
COc1ccc(CCNC(=O)c2c(N)n(CCN3CCOCC3)c3nc4ccccc4nc23)cc1	0.9	50.3*	10.4	0.5	0.668
O=C1NC(=O)C(CCc2ccncc2)(C2CCCCC2)C(=O)N1	0.4	69.9*	64.5*	0.3	·
Cc1cccc(CS(=O)(=O)Cc2ccc(C(=O)N3CCC4(CC3)OCCO4)o2)c1	0.7	57.7*	32.7	0.4	0.524
CCOC(=O)C1=C(N)OC2=C(C(=O)CCC2)C12C(=O)Nc1ccccc12 (stereo unspecified)	1.1	17.7	-8.2	0.8	-0.0265
C=CCn1c(O)c(C(CC)=NC(C)c2ccccc2)c(=O)[nH]c1=O (stereo unspecified)	0.3	63.0*	65.7*	0.4	0.879
CC(C)[C@H]1C(=O)O[C@H](C(C)C)C(=O)N(C)[C@@H](C(C)C)C(=O)O[C@H](C(C)C)C(=O)N(C)[C@@H](C(C)C)C(=O)O[C@H](C(C)C)C(=O)N1C	·	·	·	·	-3.9*
O=P(OCC(F)(F)C(F)F)(N1CCOCC1)N1CCOCC1	1	-3.5	1.8	1	0.0445
CCOP(=O)(OCC)C(NC(=O)c1ccccc1Cl)=C(Cl)Cl	0.9	-5.1	14.5	1.1	-0.454
CC(C)N1C(=O)CCC1C(=O)N1CCC2(CC1)OCCO2 (stereo unspecified)	1	-3.4	-4.8	1	0.0471
OC(COCc1ccc(Cl)cc1)CN1CC=C(c2ccccc2)CC1 (stereo unspecified)	0.7	9.2	32.4	0.9	-6.59*
Cc1ccc2c(c1)C(c1ccccc1)NCC(=O)N2 (stereo unspecified)	1.1	-5.9	-5.5	1.1	1.12
CC(C)(C)C(O)C(Oc1ccc(Cl)cc1)n1cncn1 (stereo unspecified)	0	58.2*	95.4*	0.4	·
CCCCn1c(O)c(C(C)=NCCc2ccccc2)c(=O)[nH]c1=O	0.6	69.4*	38.1	0.3	-1.6
O=c1[nH]c(=O)n(CCC2=CCCCC2)c(O)c1C=NCCN1CCNCC1	1	23.9	3.1	0.8	·
CCCC(C)C1(CC)C(=O)NC(=Nc2ccccc2)NC1=O (stereo unspecified)	·	·	·	·	-0.059
O=C(c1ccc(CS(=O)(=O)c2ccc(Br)cc2)o1)N1CCC2(CC1)OCCO2	0.6	53.6*	41.6	0.5	1.51
CC(=O)Nc1ccc(OC(=O)N(C)c2ccccc2)cc1	0.9	5.1	12.0	0.9	1.58
c1ccc2c(c1)[nH]c1cnccc12	·	·	·	·	-0.0758
CCCCN=Cc1c(O)n(-c2c(C)cc(C)cc2C)c(=O)[nH]c1=O	0.6	-14.8	38.9	1.1	0.187
Cc1cc(OCC(=O)OC(C)C)c2c3c(c(=O)oc2c1)CCCC3	0.9	28.2	6.2	0.7	-0.229
O=C(O)C1CN2CCC1CC2 (stereo unspecified)	1	-13.7	-4.1	1.1	0.217
c1ccc2c(CCNCc3ccc4c(c3)OCO4)c[nH]c2c1	·	·	·	·	-0.0758
O=c1c(C=NCc2cccs2)c(O)n(C2CCCCC2)c(=O)n1C1CCCCC1	0.9	29.6	12.0	0.7	-4.36*
